# Cav32 inh: inhibitors of human Cav3.2 T-type calcium channel. O95180. Cav3.2-expressing cells, Fluo-4 calcium fluorescence FDSS; active compounds read low. B-score at 10 µM. actives 4% (n = 100,000). AID 449739;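 active = single-dose well whose peak fluorescence ratio is a statistical outlier from its plate by either plate-standardised score or position-corrected B-score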
# CYP2C19 activ: activators of human cytochrome P450 2C19. P33261. recombinant CYP2C19, luciferin-H EGE luminescence; active compounds read high; 0 = fully inhibited enzyme, 1 = untreated enzyme. activation factor at 5 µM. 96,000 tested, under 10 active. AID 1025;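 active = activation factor of at least 2 at 5 µM in the primary screen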;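 note: 0 = wells with 2.5 mM tranylcypromine and 1 = vehicle-only wells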
# Target sequence (P33261 whole entry, looked up): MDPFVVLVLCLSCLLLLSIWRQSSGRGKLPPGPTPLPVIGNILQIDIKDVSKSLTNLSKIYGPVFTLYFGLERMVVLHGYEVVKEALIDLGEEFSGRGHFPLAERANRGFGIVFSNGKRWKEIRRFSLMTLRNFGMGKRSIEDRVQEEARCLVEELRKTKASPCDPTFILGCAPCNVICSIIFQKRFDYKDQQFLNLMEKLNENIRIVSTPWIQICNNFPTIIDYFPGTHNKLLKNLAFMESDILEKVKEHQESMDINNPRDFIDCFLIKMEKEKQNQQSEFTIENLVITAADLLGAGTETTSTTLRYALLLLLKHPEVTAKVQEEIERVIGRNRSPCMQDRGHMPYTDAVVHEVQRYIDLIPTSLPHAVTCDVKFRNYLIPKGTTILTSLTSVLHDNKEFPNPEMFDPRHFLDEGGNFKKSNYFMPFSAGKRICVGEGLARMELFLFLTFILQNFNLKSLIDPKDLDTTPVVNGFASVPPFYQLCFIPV
# CYP2C9 inhib: human CYP2C9 inhibition. CYP2C9 Supersomes, luciferin-H conversion, luminescence. actives 20% (n = 96,000). inhibition, % at 5 µM;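 active = blocking of liver enzyme CYP2C9 beyond about 50% at 5 µM, limit read from the data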
# CYP2C9 activ: CYP2C9 (human) activation; P11712; recombinant CYP2C9, luciferin-H conversion, luminescence; active compounds read high; factor 1 = untreated enzyme, 0 = blocked; activation factor at 5 µM; actives 1.4% (n = 96,000); AID 1024;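 active = activation factor of 2 or more for CYP2C9 at a 5 µM dose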;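 note: 0 = sulfaphenazole-blocked wells and 1 = vehicle-only wells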
# CYP2C19 inh: blocks human cytochrome P450 2C19; inhibition, % at 5 µM; CYP2C19 Supersomes, luciferin-H EGE luminescence, 30 min; actives 21% (n = 96,000); P33261;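 active = CYP2C19 inhibition above a set limit at 5 µM in the primary screen, cut at about 50% in these data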;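 note: plate controls were negative control wells for no effect and 2.5 mM tranylcypromine positive control for full effect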
# The depositor's hits bear a star; . = not tested or not shown. Only some compounds are listed: those with a hit (about 27% of all), similar ones and a draw of the others.
SMILES,Cav32 inh,CYP2C19 activ,CYP2C9 inhib,CYP2C9 activ,CYP2C19 inh
CCCC(=O)Nc1cccc(-c2nc3ccccc3o2)c1,1.6,0.9,26,0.7,9
CC(=O)C1=C(C)NC(SCC(=O)c2ccc(F)cc2)=C(C#N)C1c1ccco1 (stereo not drawn),-1.1,0,80*,0.2,98*
CCCCn1c(-c2ccncc2)nc2c1c(=O)[nH]c(=O)n2CC(C)C,3.1*,0.9,18,0.8,12
COCCn1c(SCC(=O)NCc2ccco2)nnc1C(C)C,-0.61,.,.,.,.
CCCNC(=O)NC(=O)CSc1ncc(C(F)(F)F)cc1Cl,-0.03,0.3,-6,1.1,70*
O=C1c2ccccc2C(=O)N1CCCSc1nc2ccccc2o1,-1.7,0.5,25,0.8,46
CC(=O)N(CN1C(=O)c2ccc([N+](=O)[O-])cc2C1=O)c1ccc(F)cc1,0.8,0.8,-17,1.2,20
Cc1cc(NCCCN2CCOCC2)n2nc(C)c(-c3ccccc3)c2n1,.,0.7,71*,0.3,32
CCC/C=C(\CCC)C(NC(=O)CCc1ccccc1)c1ccc(C(F)(F)F)cc1 (stereo not drawn),-0.9,.,.,.,.
O=C(O)C[C@H]1c2cc(C(F)(F)F)ccc2S(=O)(=O)N1C1CCN(Cc2ccccc2)CC1,0.75,.,.,.,.
O=C(COC(=O)c1cccnc1)c1ccc(Cl)c(Cl)c1,-1.4,0.2,39,0.6,77*
CCCc1ncc(C(O)c2ccc(OC)cc2)n1C (stereo not drawn),0.74,0.8,25,0.8,17
COc1cccc(C(=O)OCCN2CCCCC2)c1,-9.4*,.,.,.,.
CCOC(=O)c1c(-c2ccc(C)o2)csc1NC(=O)CN1CCN(CC)CC1,-1.8,1,7,0.9,0
COc1ccccc1-c1cc(C2CC2)nc(N)c1C#N,-0.47,0.2,-17,1.2,80*
CCc1nc(OCCN(CC)CC)c2oc3ccccc3c2n1,1.5,1.1,-10,1.1,-7
Cc1ccc(C(=O)NC2CCSC2=O)cc1 (stereo not drawn),1.6,1.2,-28,1.3,-20
C=CCn1c(COc2ccc(Cl)cc2)nnc1SCc1ccc(C#N)cc1,-7.7*,0.6,39,0.6,39
CCOC(=O)[C@@H]1[C@H]2COc3ccccc3[C@@H]2N2C(=O)N(c3ccc(F)cc3)C(=O)[C@]12C,0.24,.,.,.,.
CCCN1CCN(CCCNC(=O)c2cc3c(=O)n(C)c4ccccc4c3n2C)CC1,0.79,1.1,67*,0.3,-14
Cc1cc(NC(=O)CSc2nnnn2C)n(-c2ccccc2)n1,0.53,1.2,-10,1.1,-16
CC(C)(C)c1nc(SCC(=O)NCc2ccco2)c2ccccc2n1,-1.4,0.1,65*,0.3,94*
CC(C)(C)SCCNC(=O)CSc1ccccc1,0.17,.,.,.,.
Cc1nn(Cc2ccccc2Cl)c(C)c1NC(=O)NC12CC3CC(CC(C3)C1)C2,-7.6*,0.9,27,0.7,15
Clc1ccc(NNc2ccnc3cc(Cl)ccc23)cc1,-2.3,0.3,80*,0.2,66*
SMILES,Cav32 inh,CYP2C19 activ,CYP2C9 inhib,CYP2C9 activ,CYP2C19 inh
CCCCNC(=O)c1onc(CSc2cccc3ccccc23)c1C(=O)O,-3.1*,0.4,97*,0,58*
CCc1noc(N)c1C(=O)Nc1ccc(F)c(Cl)c1,0.98,0.8,14,0.9,22
Cc1cc(Cn2ccnc2)c(C)cc1Cn1ccnc1,1.1,0,95*,0,97*
CCOC(=O)C1C(=O)NC(SCC(N)=O)=C(C#N)C1c1ccccc1OCC (stereo not drawn),-0.022,0.2,42,0.6,76*
Cc1c(C(=O)N2CCc3ccccc32)oc2c1C(=O)CC(C)(C)C2,-0.05,0.9,23,0.8,11
O=C(Nc1ccccc1)NC1(C(=O)NCc2ccco2)CCCCC1,.,0.9,40,0.6,15
Cc1ccccc1CS(=O)(=O)Cc1ccc(C(=O)NCc2cccnc2)o1,0.63,0.2,42,0.6,78*
Cc1ccc(N/C=C/C(=O)C(C)(C)C)c(O)c1,-0.74,0.9,39,0.6,14
CC(=O)c1cccc(NC(=S)NCCC2=CCCCC2)c1,-2.1,.,.,.,.
O=C(CCN1C(=O)c2ccccc2C1=O)N1CCN(c2ccccc2)CC1,-0.84,0.5,27,0.7,49
O=C1CC(=O)C(n2cncn2)C(c2ccc(Cl)cc2)C1 (stereo not drawn),0.95,0.9,10,0.9,6
Cc1ccc(C)c2[nH]c(=O)c(C(c3nnnn3CCc3ccccc3)N3CCOCC3)cc12 (stereo not drawn),-1.2,0.8,20,0.8,22
COc1cc(C(=O)Nc2nnc(C)s2)cc(OC)c1OC,0.0044,1.2,-18,1.2,-19
CCCCNC(=O)Nc1cc(C(=O)OC)ccc1Cl,-3.6,0.8,-11,1.1,23
O=C1CN(S(=O)(=O)c2ccccc2)CC(=O)N1CCc1ccccc1,0.051,0.8,14,0.9,17
O=C(Nc1ccc2c(c1)OCCO2)c1cccc(S(=O)(=O)N2CCCCC2)c1,-1.3,0.6,63*,0.4,41
Cc1ccccc1NS(=O)(=O)c1cc(C(=O)NCCC2=CCCCC2)ccc1C,-3.4*,1.1,12,0.9,-8
Cc1cccc(N2C(=O)N(c3ccccc3C)C3CS(=O)(=O)CC32)c1 (stereo not drawn),-0.06,0.7,12,0.9,27
COc1ccc(Nc2nc3ccccc3nc2C)cc1,-3.8*,0.9,11,0.9,9
N#Cc1ccc(OCc2nnc(SCC(=O)N3CCCc4ccccc43)n2-c2ccccc2)cc1,-7.4*,0.1,87*,0.1,85*
CCN(CC)S(=O)(=O)c1ccc(Cl)c(OC)c1,1.4,0.1,-140,2.4*,89*
COc1nc(-c2ccccc2)cc(C(F)(F)F)n1,-0.45,1,19,0.8,-3
COc1cc(S(=O)(=O)Nc2ccccc2)ccc1NC=O,-0.0015,0.7,-63,1.6,27
CC(=O)Nc1ccccc1-c1nc2ccccc2nc1OCC(=O)c1ccc(Br)cc1,-1.2,0.9,58*,0.4,10
C=CCOc1ccc2c(c1)c(S(=O)(=O)c1ccc(C)cc1)cn2COC,-1.8,0.1,37,0.6,89*
SMILES,Cav32 inh,CYP2C19 activ,CYP2C9 inhib,CYP2C9 activ,CYP2C19 inh
C=C(C)c1cccc(C(C)(C)NC(=O)N2CCCC2)c1,0.71,.,.,.,.
Cc1nn(C)c(=O)n1-c1ccc(OCc2ccccc2)cc1,0.75,0.4,33,0.7,56*
O=C(NCCN1CCN(Cc2ccccc2Cl)CC1)Nc1ccccc1,-0.41,1,48,0.5,-1
Cc1ccc(-c2cc(C(=O)NCc3ccccn3)c3ccccc3n2)cc1,-0.36,0.7,49,0.5,25
Cc1noc(C)c1C(=O)Nc1nc(C23CC4CC(CC(C4)C2)C3)cs1,-0.31,0.9,1,1,6
CCOC(=O)CNC(=O)Cn1cnc2ccc(S(=O)(=O)N3CCC(C)CC3)cc2c1=O,-1.4,1.1,23,0.8,-9

# Compound activity (PubChem)
